The full list was thinned out, with hits kept by preference.
AmpC inh no detg: qHTS Inhibitors of AmpC Beta-Lactamase (assay without detergent). 330,000 tested, 0.52% active. AmpC nitrocefin hydrolysis, absorbance 480 nm, 0.0001% Triton. Potency, µM (series often up to 57.1 µM), inactives show top-dose activity change, negative = inhibition, usual class: inhibitors. AID 485341, 2010;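 also: potency is read from the fitted curve at half-maximal effect; plate controls were no compound for no effect and no enzyme for full effect; nearly all actives have a fitted effect of over 20% in size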
Target sequence (P00811 whole entry, looked up): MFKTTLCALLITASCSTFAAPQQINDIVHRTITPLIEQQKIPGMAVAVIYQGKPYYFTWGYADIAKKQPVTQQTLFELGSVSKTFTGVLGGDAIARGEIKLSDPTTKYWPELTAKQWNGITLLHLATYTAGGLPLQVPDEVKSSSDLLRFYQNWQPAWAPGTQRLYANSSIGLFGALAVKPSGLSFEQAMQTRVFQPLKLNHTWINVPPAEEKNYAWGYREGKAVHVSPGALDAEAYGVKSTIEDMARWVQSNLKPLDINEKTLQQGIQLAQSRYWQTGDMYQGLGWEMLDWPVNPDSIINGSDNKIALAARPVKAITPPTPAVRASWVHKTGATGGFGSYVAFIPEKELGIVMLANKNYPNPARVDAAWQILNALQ
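20 mM phosphate pH 7.0 + 0.01% (detergent screen) or 0.0001% Triton X-100; 5.3 nM AmpC reagent; cpd preinc 15 min RT; nitrocefin (800 uM stock) to start; A480 q20 s × 4 min; Activity was normalised to no-enzyme and no-compound control wells.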
NS1 inh: qHTS Assay for Inhibitors of Influenza NS1 Protein Function; Potency, µM (highest dose often 46.1 µM), for the others: top-dose activity, positive = more growth; 270,000 tested, 0.4% active; calls by dose curve; also: potency is read from the fitted curve at half-maximal effect; actives are rising curves; nearly all actives have a fitted effect of over 50% in size
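A cell-based growth assay was used: compounds that relieve NS1-induced slow growth of budding yeast raise OD600. Assay medium was yeast nitrogen base with ammonium sulphate and -URA supplement, pH 6.0, with 2% galactose.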
Cycloheximide cs: Cycloheximide Counterscreen for Small Molecule Inhibitors of Shiga Toxin; 300,000 tested, 12% active; AID 2314, 2010; max response, %; cell reporter, cycloheximide protein synthesis inhibition counterscreen; in the data active = max response mostly above about 13%, no sharp cut-off; inactive = mostly below about 14%; also: read at 38.3 µM for the half of the compounds with a filed dose; 0% is about no effect
Shiga inhibitor: A qHTS for Small Molecule Inhibitors of Shiga Toxin; 290,000 tested, 9.2% active; AID 2315, 2010; Vero cells, Shiga toxin protein synthesis inhibition reporter; inhibition, % at 38.7 µM; in the data active = inhibition mostly above about 28%, no sharp cut-off; inactive = mostly below about 43%; also: 0% is about no effect
AmpC detergent: qHTS Inhibitors of AmpC Beta-Lactamase (assay with detergent); P00811; Potency, µM (highest dose often 114 µM), without a hit: top-dose activity change, negative = inhibition, hits mostly inhibitors; 370,000 tested, 0.041% active; AmpC hydrolysis of nitrocefin, absorbance 480 nm, 0.01% Triton;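 also: potency is read from the fitted curve at half-maximal effect; 0% = no-compound wells and -100% = no-enzyme wells; nearly all actives have a fitted effect of over 25% in size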
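AmpC (5.3 nM in the dispensed reagent) in 20 mM phosphate pH 7.0 with 0.01% (detergent screen) or 0.0001% Triton X-100 was preincubated with compounds for 15 min at room temperature. Nitrocefin was then added from an 800 uM solution, and hydrolysis was followed at 480 nm.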
* marks the source's active call; other numbers are inactive results; i = inactive; u = inconclusive; x = not tested or not shown; + = active, no number. Unless noted, calls follow the shape of the dose curve; as a rule, active = well fitted curve in the direction sought with a large enough effect; inconclusive = small, poorly fitted or top-dose-only effect, or another doubt; inactive = no such curve, though single readings can be large; an effect the other way counts as inactive or inconclusive.

SMILES	AmpC inh no detg	NS1 inh	Cycloheximide cs	Shiga inhibitor	AmpC detergent
O=C(O)Cn1c(-c2ccccn2)nc2ccccc21	-25.9%	-19.4%	31.5*	46.0*	10.7%
O=[N+]([O-])c1ncccc1OCc1ccc(Cl)c(Cl)c1	-29.9%	-13.2%	38.4*	57.9*	3.7%
CCOC(=O)c1sc(NC(=O)CCN2CCN(CC)CC2)c(C(=O)OCC)c1C	162.3%	x	1.7	-3.9	-1.1%
Cc1cccc(NC(=S)N2CCN(c3cc(C)ccc3C)CC2)c1	-16.4%	10.4%	1.8	-19.9	-1.7%
COc1ccc(NC(=O)CC2CCCCC2)cc1OC	-9.7%	-11.4%	26.8*	35.6	u
Cc1cc(C)nc(CCNC(=O)C2CCC(=O)N(Cc3ccccc3F)C2)n1 (stereo unspecified)	-2.6%	10.4%	10.1	17.4	1.5%
CCN(CC)CCCn1c2c(c(SCC(=O)Nc3nc4ccccc4s3)nc1=O)CCC2	u	x	x	x	-11.5%
O=C(NC(=S)Nc1ccc(Br)cn1)c1cncc(Br)c1	-24.4%	-7.3%	11.5	25.2	-5.7%
Cc1ccc(-c2n[nH]c(=S)n2C)cc1	-7.0%	13.1%	-4.2	-13.8	-10.2%
COc1cc(Br)cc2cc(C(=O)NCC3CCCO3)c(=O)oc12 (stereo unspecified)	-11.2%	17.6%	-1.9	-2.7	-1.5%
COC(=O)c1ccc(-n2nnc(-c3nc(-c4ccc5c(c4)OCO5)no3)c2C)cc1	x	x	x	x	1.8%
O=C(Nc1ccc2oc(=O)ccc2c1)c1ccco1	-13.3%	-46.1%	22.3*	30.8*	3.5%
CCOc1ccc(S(=O)(=O)N2CCN(C(=O)CCOc3ccccc3C)CC2)cc1	121.4%	x	x	x	-13.2%
CC(=NC1CCCCC1)c1ccccc1O	x	6.6%	x	x	x
O=C(c1ccc(Br)c(S(=O)(=O)N2CCCCC2)c1)N1CCCCC1	47.9%	-2.3%	-1.7	-7.2	0.6%
Cc1nonc1NC(=O)CSc1nc2c(C)cccc2cc1C#N	-41.8%	x	40.9*	67.9*	-17.1%
CCOC(=O)CSc1nnc(-c2ccc(OC)cc2OC)o1	-12.8%	-55.2%	1.7	1.6	-2.1%
CCOc1ccc(C(=O)Nc2ccc3nc(SCC(=O)N4CCc5ccccc54)sc3c2)cc1	x	x	x	x	2.8%
O=C(CSc1nnc(-c2ccc(Cl)cc2)n1Cc1ccco1)c1cccs1	-31.3%	-1.2%	58.1*	43.7*	-9.6%
COc1ccc(Cc2nnc(NC(=O)C3CCCO3)s2)cc1OC (stereo unspecified)	-2.0%	-20.8%	0.5	-7.3	3.1%
COc1cccc(C(=O)NC2=NCCS2)c1	-11.7%	-14.0%	29.3*	41.5*	u
O=C1CCCc2c1cc(-c1ccccc1)n2-c1ccc(O)cc1	-29.5%	16.1%	-1.7	4.1	-6.9%
COc1ccc(OC)c(NC(=O)Cc2nn(C)c(=O)c3ccccc23)c1	-26.9%	-5.4%	-3.7	12.5	-2.1%
O=C1c2ccccc2S(=O)(=O)N1CC1CC(c2ccccc2Cl)=NO1 (stereo unspecified)	-8.4%	-13.5%	85.9*	+	-14.2%
NNc1nc(-c2ccccc2Cl)nc2sc3c(c12)CCCC3	-8.7%	u	46.5*	52.4*	u
SMILES	AmpC inh no detg	NS1 inh	Cycloheximide cs	Shiga inhibitor	AmpC detergent
CC(C)(C)C(=O)OCc1cn(-c2ccc(Cl)cc2)nn1	-8.3%	-18.6%	24.4*	39.7	3.3%
CN(C)c1ccc(-c2c(-c3ccc4c(c3)OCO4)noc2-c2ccsc2)cn1	-4.0%	-10.8%	28.1*	40.1*	u
COC(=O)c1ccc([C@H]2C=C(C(=O)O)O[C@@H](OCc3ccc(CO)cc3)C2)cc1	-19.8%	-9.0%	-3.1	-4.8	1.1%
CCOc1ccc(N=C(C)C2=C(O)c3ccccc3C2=O)cc1	-9.0%	-37.5%	43.4*	193.8*	10.5%
Nc1ncnc2c1ncn2[C@H]1O[C@@H](C(=O)O)[C@@H](O)[C@H]1O	x	-10.0%	x	x	x
Cc1ccccc1Cn1c(=O)n(-c2ccc(Cl)cc2)c(=O)c2c3c(sc21)CCCC3	x	x	x	x	21.7%
CC(/C=N/NC(=O)c1cccnc1)=C\c1ccccc1	-18.2%	x	48.6*	84.5*	-3.8%
Cc1ccc(OCC(=O)Nc2ccccc2[N+](=O)[O-])c(Br)c1	2.7%	x	42.0*	121.6*	u
O=C(CCc1ccc(S(=O)(=O)N2CCOCC2)cc1)OCc1nc2ccccc2s1	63.5%	-72.6%	73.3*	108.6*	0.1%
C/C(=N\Nc1ccc(S(=O)(=O)N2CCOCC2)cc1[N+](=O)[O-])C(C)C	0.7%	x	-1.2	6.9	3.1%
COc1ccccc1C(=O)Nc1nnc(CCc2ccccc2)s1	120.7%	-48.8%	8.1	16.0	u
CN(C)c1ccc(/C=C/C(=O)c2ccc3c(c2)OCO3)cc1	-36.1%	x	x	x	-1.4%
COc1ccc(/C=N/Nc2nc(Nc3ccccc3)nc(N3CCCCC3)n2)cc1OC	57.2%	27.3%	34.2*	146.7*	-10.6%
C=CCn1c(C)cc(-c2csc(NCC)n2)c1C	36.0%	1.4%	43.2*	89.3*	1.7%
O=C(NCc1ccc2c(c1)OCO2)Nc1ccc([N+](=O)[O-])cc1	-7.8%	10.9%	3.1	-2.4	u
CCCOC(=O)c1cc(-c2ccc(C=O)o2)ccc1Cl	-11.7%	-27.2%	29.1*	31.0	-13.0%
CC(=O)NC1=NN(C(C)=O)C(C)(c2ccco2)S1 (stereo unspecified)	1.2%	-30.1%	43.3*	58.9*	-9.0%
COc1cccc(/C=C2\NC(=O)NC2=O)c1O	-4.0%	0.1%	24.3	40.6*	-1.3%
Cc1cccc(N2CCN(S(=O)(=O)c3cc(C(=O)Nc4ccc(Oc5ccccc5)cc4)ccc3F)CC2)c1C	x	x	x	x	0.8%
CC(CC(=O)Nc1ccc2c(c1)OCCO2)c1ccccc1 (stereo unspecified)	-13.2%	7.5%	41.5*	54.5*	1.9%
c1ccc2c(c1)ccc1nnc(SCc3ccc4c(c3)OCCO4)n12	14.7%	-71.8%	42.5*	42.2*	-13.8%
COc1ccc(OCCc2nnc(N)s2)cc1	-24.8%	2.8%	-2.7	-1.8	-4.3%
Cc1ccc(NC(=O)COc2ccc(/C(N)=N/O)cc2)cc1C	-21.8%	-7.9%	5.0	84.1*	u
CC1CCCN(C(=O)CSc2nc3ccccc3o2)C1 (stereo unspecified)	-4.3%	-18.3%	21.0	60.6*	-5.4%
O=[N+]([O-])c1ccc(O)c(/C=N/Nc2nc3ccccc3[nH]2)c1	-24.7%	1.5%	19.4*	8.8	u

Bioassay records (PubChem)
